Screening data deposited in PubChem BioAssay by National Center for Advancing Translational Sciences (NCATS).
In the library only some 19% were active in any assay of this set; here they are far more common.
ELG1 repair inh – qHTS screen for small molecules that inhibit ELG1-dependent DNA repair in human embryonic kidney (HEK293T) cells expressing luciferase-tagged ELG1; HEK293T ELG1-luciferase reporter, luminescence, 16 h; DNA damage induced by 5-fluorouridine; Potency, µM (series often up to 46.1 µM), hits mostly inhibitors; 330,000 compounds, 2.3% hits; AID 504467, 2011; further: nearly all actives have a fitted effect of over 55% in size
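Overnight (16 hr) co-exposure of 2,000 cells/well to 5-fluorouridine and compound at 37 °C preceded detection. Luciferase was quantified via ONE-Glo luminescence; loss of signal denotes inhibition.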
HT1080 IDH1KD tx – qHTS for induction of synthetic lethality in tumor cells producing 2HG: qHTS for the HT-1080-IDH1KD cell line. 360,000 compounds, 2% hits. AID 686971, 2013. HT-1080 IDH1 knockdown viability, ATP luminescence, 48 h. Potency, µM (series often up to 46.1 µM), hits mostly cytotoxic
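CellTiter-Glo luminescence after 48 h compound exposure at 37 degrees C of IDH1-knockdown HT-1080 cells in 5% FBS RPMI. %Activity scaled between DMSO wells and cell-free media wells, with curves fitted and assigned curve classes.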
TDP1 cell CPT – qHTS for Inhibitors of human tyrosyl-DNA phosphodiesterase 1 (TDP1): qHTS in cells in presence of CPT | chicken DT40 Tdp1-/-;hTDP1 cells + 20 nM CPT, ATP luminescence, 48 h | 420,000 compounds, 12% hits | AID 686979, 2013 | Potency, µM (highest dose often 46.2 µM), usual class: inhibitors; further: nearly all actives have a fitted effect of over 55% in size
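Chicken DT40 Tdp1-/- cells complemented with human TDP1, 400 cells/well, exposed to compounds plus 20 nM camptothecin for at least 48 h at 37 C; viability read as ATP content by CellTiter-Glo luminescence.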
DT40 TDP1 no CPT – qHTS for Inhibitors of human tyrosyl-DNA phosphodiesterase 1 (TDP1): qHTS in cells in absence of CPT; AID 686978, 2013; 420,000 compounds, 15% hits; DT40 Tdp1-/- hTDP1 cells, no CPT, ATP luminescence, 48 h; Potency, µM (top dose mostly 46.2 µM), most hits filed as inhibitors; further: nearly all actives have a fitted effect of over 55% in size
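Chicken DT40 Tdp1-/- cells complemented with human TDP1, screened without camptothecin (DMSO vehicle only), 400 cells/well. Compounds pin-transferred, cells incubated at 37 °C for at least 48 hr. Growth read as ATP-dependent luminescence (CellTiter-Glo, 30 min at RT).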
HT1080-NT tox – qHTS for induction of synthetic lethality in tumor cells producing 2HG: qHTS for the HT-1080-NT fibrosarcoma cell line; HT-1080-NT fibrosarcoma viability, CellTiter-Glo ATP luminescence, 48 h; Potency, µM (top dose mostly 46.1 µM), hits mostly cytotoxic; 360,000 compounds, 1.6% hits;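 further: NT is the 2HG producing partner of a matched IDH1 knockdown line; nearly all actives have a fitted effect of over 55% in size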
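Luminescent CellTiter-Glo readout after 48 hours of compound exposure at 37 degrees C defined viability of HT-1080-NT cells. Activity was normalized to DMSO wells and cell-free media wells; concentration-response curves were fitted and assigned curve classes.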
IL1B secr inh – qHTS for Inhibitors of Inflammasome Signaling: IL-1-beta AlphaLISA Primary Screen | 360,000 compounds, 4.7% hits | activity change, % at 57.5 µM | THP-1 LPS/ATP IL-1B secretion, AlphaLISA, 16 h; hits give low values; in the data active means activity change below about -50%; inconclusive means mostly about -30% to -49%
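THP-1 cells pretreated 1 hr with compounds (up to 57.5 uM final), then stimulated with LPS (250 ng/mL final) plus ATP (1.25 mM final); secreted IL-1B measured by AlphaLISA after 16 hr, decreased signal indicating inhibition.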
Of the large screens only hits and unclear results are named; the others gave an inactive call. Unless noted, the call rests on the fitted dose curve; in most records, active means well fitted curve in the direction sought with a large enough effect; inconclusive means small, poorly fitted or top-dose-only effect, or another doubt; inactive means no such curve, though single readings can be large; an effect the other way counts as inactive or inconclusive.

O=[N+]([O-])c1cccc(-c2noc(-c3ccco3)n2)c1	ELG1 repair inh inconclusive
COc1ccc(Cl)cc1Cn1c(C)c(C(=O)NCc2cccc(Cl)c2)sc1=O	TDP1 cell CPT 14.6µM, DT40 TDP1 no CPT inconclusive (no result: ELG1 repair inh)
COc1ccc(C(=O)Nc2cc(C)on2)cc1S(=O)(=O)N1CC(c2ccccc2)CC1=O (stereo not given)	none
Cc1cccc(C)c1Cn1c(C)c(C(=O)NCc2ccc([N+](=O)[O-])cc2)sc1=O	HT1080 IDH1KD tx inconclusive, TDP1 cell CPT inconclusive, DT40 TDP1 no CPT 23.1µM, HT1080-NT tox inconclusive (no result: ELG1 repair inh)
O=C(OCc1c(Cl)cccc1Cl)c1ccncc1	none
Brc1cnc2nc(SCc3nc4ccccc4[nH]3)[nH]c2c1	none
CCOC(=O)c1cc(-c2ccc(F)cc2)n(CCC(=O)NC2CCCCC2)c1C	TDP1 cell CPT 15µM, DT40 TDP1 no CPT 15µM (no result: ELG1 repair inh, HT1080 IDH1KD tx, HT1080-NT tox, IL1B secr inh)
COc1cc2cc(CN(Cc3cccs3)C(=S)Nc3ccccc3)c(=O)[nH]c2cc1OC	ELG1 repair inh 8.2µM, TDP1 cell CPT inconclusive, DT40 TDP1 no CPT 20.6µM
O=C(CCCSc1nc2ccccc2[nH]1)N1CCN(c2ccccc2)CC1	ELG1 repair inh 23.1µM, TDP1 cell CPT inconclusive, DT40 TDP1 no CPT inconclusive
Cc1ccc(OCC(O)Cn2c(=N)n(CCN3CCOCC3)c3ccccc32)cc1 (stereo not given)	TDP1 cell CPT inconclusive, DT40 TDP1 no CPT 23.1µM, IL1B secr inh inconclusive
Cc1ccc(CN(C(=O)c2cc(=O)c3cc(C)cc(C)c3o2)C2CCS(=O)(=O)C2)cc1 (stereo not given)	TDP1 cell CPT inconclusive, DT40 TDP1 no CPT 18µM
c1ccc2c(c1)[nH]c1c(N3CCN(C4CCCCC4)CC3)ncnc12	TDP1 cell CPT inconclusive, DT40 TDP1 no CPT 15µM, HT1080-NT tox inconclusive
COc1cc(C=C2CN(C)C(=O)C2=O)ccc1O	none (no result: ELG1 repair inh)
CCc1nnc(NC(=O)C2Cc3ccccc3CN2S(=O)(=O)CC)s1 (stereo not given)	none
O=C(CSc1nc(Nc2ccccc2)nc(N2CCOCC2)n1)Nc1ccc([N+](=O)[O-])cc1	ELG1 repair inh inconclusive, TDP1 cell CPT 18µM, DT40 TDP1 no CPT 15µM, IL1B secr inh inconclusive
Cc1cc(C(=O)CSc2nnc(-c3ccco3)o2)c(C)n1-c1ccc2c(c1)OCCO2	ELG1 repair inh inconclusive, TDP1 cell CPT inconclusive, DT40 TDP1 no CPT 21µM
c1ccc2oc(-c3ccc(Nc4nc(N5CCOCC5)nc(N5CCOCC5)n4)cc3)nc2c1	none (no result: ELG1 repair inh)
CCc1ccc(OCC2Cn3c(nc4c3c(=O)[nH]c(=O)n4C)O2)cc1 (stereo not given)	ELG1 repair inh inconclusive, TDP1 cell CPT inconclusive, DT40 TDP1 no CPT 25.9µM
CCN(CC)c1ccc(NC(=O)c2ccc3c(c2)OCO3)c(C)c1	TDP1 cell CPT inconclusive, DT40 TDP1 no CPT inconclusive
CSc1nc(Nc2ccc(C)cc2C)cc(-c2ccccc2)n1	TDP1 cell CPT 16µM, DT40 TDP1 no CPT 16µM (no result: ELG1 repair inh, HT1080 IDH1KD tx, HT1080-NT tox, IL1B secr inh)
CCC1C(=O)NCCN1Cc1ccc2c(c1)CN(Cc1ccc(OC)c(OC)c1)CCO2 (stereo not given)	none (no result: ELG1 repair inh, HT1080 IDH1KD tx, HT1080-NT tox, IL1B secr inh)
Cc1ccc(CN(C(=O)c2cc(=O)c3cc(Cl)c(C)cc3o2)C2CCS(=O)(=O)C2)cc1 (stereo not given)	HT1080 IDH1KD tx inconclusive
CC(C)(C)C1CCC(=NNc2ccc(S(N)(=O)=O)cc2[N+](=O)[O-])CC1 (stereo not given)	HT1080 IDH1KD tx 18.4µM, TDP1 cell CPT 16.4µM, DT40 TDP1 no CPT 20.6µM, HT1080-NT tox inconclusive, IL1B secr inh -87.1
CC1(C)CC(=O)C2=C(C1)C(c1cn(-c3ccccc3)nc1-c1ccccc1)C(C#N)=C(N)O2 (stereo not given)	ELG1 repair inh inconclusive, HT1080 IDH1KD tx inconclusive, TDP1 cell CPT inconclusive, DT40 TDP1 no CPT inconclusive, HT1080-NT tox inconclusive, IL1B secr inh -56.3
